Results as given in PubChem BioAssay (NCI).
Compounds without any hit were thinned out: in the full panel of roughly 79,000, 15% have a hit. Unmarked numbers belong to inactive results. Rule as the data show it: active = growth inhibition above about 70%; inactive = the rest.

experiment: NCI Yeast Anticancer Drug Screen. Data for the bub3 strain (AID 167); conditions: S. cerevisiae bub3 mutant strain, at 50.0 µM, hits give high values
Outline: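 Compounds were applied to a genetically altered yeast strain carrying a cell-cycle control defect. Growth inhibition was scored against vehicle-treated controls.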

Row | Compound | growth inhibition
1 | O=[N+]([O-])C(=C1NCCN1)C(Cl)=C(Cl)Cl | -1.2%
2 | O=C1C(=S)Nc2c(F)cccc21 | 29.6%
3 | c1ccc2oc(C34OC5CC(CC(C5)O3)O4)nc2c1 | 0.5%
4 | CCOC(=O)CCC(NC(=O)C(N)c1ccc([N+](=O)[O-])cc1)C(=O)NC(CCC(=O)OCC)C(=O)OCC (stereo not drawn) | -2.55%
5 | C=C(/C=C/CCCC)NC(=O)OCc1ccccc1 | 1.25%
6 | CC1=NN2C(=O)C(c3ccccc3)SC2=NC(C)(C)C1 (stereo not drawn) | -9.15%
7 | COc1ccc(Cc2cc3c(cc2OCC(=O)Nc2ccccn2)OCO3)cc1 | -3%
8 | NCCCc1ccc2oc3ccccc3c2c1 | -22.3%
9 | Cc1ccccc1CCCC(C(=O)O)C(=O)O | -1.55%
10 | CC(C)(C)NC(=O)Oc1ccc(Br)cc1Br | 9.75%
11 | CC(C)CCNCCC(C)C | -14.9%
12 | CCOC(=O)/C(=C\c1ccc(OCc2ccccc2)c(OC)c1)C(=O)c1ccccc1 | -13.4%
13 | COc1ccc2nc(-c3ccccc3)cc(N=[N+]=[N-])c2c1 | -23.1%
14 | Cc1ccc(-c2n[nH]c(=O)n2N2C(=O)C=CC2=O)cc1 | -15.4%
15 | CC(=O)OCCOCNC(=S)N/N=C(\C)c1cccs1 | 4.3%
16 | CN(N)C(=O)Nc1cccc(Cl)c1 | 2.7%
17 | C#CC1(O)CCCCCCCCC2(CCCCCCCC1)OCCO2 | -5.85%
18 | CCOC(=O)C1=C(NC(=O)C(c2ccccc2)c2ccccc2)OCC1 | -13.3%
